Test results: PubChem BioAssay (NCATS)
Records with an inconclusive call do not appear. Activity calls are given as the source filed them. Calls follow the shape of the dose curve; as a rule, active = well fitted inhibition curve with a large enough effect; inconclusive = small, poorly fitted or top-dose-only effect; inactive = flat fitted curve, though single readings scatter.

How the values were obtained:
Assay in all cases: qHTS profiling for inhibitors of Plasmodium falciparum proliferation (AID 504749); also: nearly all actives have a fitted effect of over 60% in size
Settings in all cases: P. falciparum in erythrocytes, SYBR Green DNA, 72 h; series mostly up to 28.7 µM
[1] = system: FAB9
In short: (§1)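 Infected RBCs, 0.3% parasitemia/2.5% Hct final; cpd 72 h, 37 C, 5% CO2; lysis buffer with saponin/triton/SYBR Green I, o/n RT dark; FI 485/535; norm. to artemisinin (0.29 uM) and DMSO.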

[2] = system: GB4
In short: as §1

[3] = system: HB3
In short: as §1

[4] = system: ICS
In short: as §1

[5] = system: JCK
In short: as §1

[6] = system: N140
In short: as §1

[7] = system: P93_24
In short: as §1

[8] = system: P94_40
In short: as §1

[9] = system: PAD
In short: as §1

[10] = system: PC15
In short: as §1

Measured: Potency
Potency is read from the fitted curve at half-maximal effect.

CCCCCCCCCCCCCCCCCC(=O)OCC(C)O (stereo not drawn)
inactive: all assays above

O[C@@H]([C@H](O)[C@H](O)CBr)[C@H](O)CBr
inactive: all assays above

Nc1ncnc2c1ncn2[C@H]1CC[C@@H](CO)O1
inactive: all assays above

C[Se]CC[C@H](N)C(=O)O
inactive: all assays above

CN(C)CCC=C1c2ccccc2C(C)(C)c2ccccc21
active: [2] 13500 nM | [4] 7940 nM
inactive: [1] | [3] | [5]

CN(Cc1ccccc1)Cc1ccccc1
inactive: all assays above

CCN(CC)CCOc1ccc2nc(N(C)C)sc2c1
inactive: all assays above

CCOC(=O)Cc1ccc(-c2ccccc2)cc1
active: [6] 224 nM
inactive: all other assays above

O=C1N=C2SCCN2C(=O)C1Cc1ccc(Cl)cc1 (stereo not drawn)
inactive: all assays above

CCCCO
inactive: all assays above

O=C(O)C1=C(CSc2nnnn2CS(=O)(=O)O)CS[C@@H]2[C@H](NC(=O)[C@H](O)c3ccccc3)C(=O)N12
inactive: all assays above

CCOC(=O)c1c[nH]c2cc(OCC(C)C)c(OCC(C)C)cc2c1=O
active: [1] 100 nM | [2] 60.1 nM | [3] 178 nM | [4] 79.4 nM | [5] 282 nM | [6] 141 nM | [7] 141 nM | [8] 126 nM | [9] 158 nM | [10] 112 nM

CN1C(=O)OC(C)(C)C1=O
inactive: all assays above

COc1ccc(C(=O)CCC(=O)O)c2ccccc12
inactive: all assays above

CCCOc1cc(N)ccc1C(=O)OCCN(CC)CC
inactive: all assays above

COC(=O)CC[C@H](N)C(=O)O
inactive: all assays above

CO[C@H]1C[C@@H]2CC[C@@H](C)[C@@](O)(O2)C(=O)C(=O)N2CCCC[C@H]2C(=O)O[C@H]([C@H](C)C[C@@H]2CC[C@@H](OC(=O)C(C)(CO)CO)[C@H](OC)C2)CC(=O)[C@H](C)/C=C(\C)[C@@H](O)[C@@H](OC)C(=O)[C@H](C)C[C@H](C)/C=C/C=C/C=C/1C
inactive: all assays above

COC(=O)[C@@H](N)CS
inactive: all assays above

CCC(Cc1c(I)cc(I)c(O)c1I)C(=O)O (stereo not drawn)
inactive: all assays above

COC1=C(OC)C(=O)C(C/C=C(\C)CC/C=C(\C)CC/C=C(\C)CC/C=C(\C)CC/C=C(\C)CC/C=C(\C)CC/C=C(\C)CC/C=C(\C)CC/C=C(\C)CCC=C(C)C)=C(C)C1=O
inactive: all assays above

O=P(O)(O)O
inactive: all assays above

CN1CCC(OC(=O)C(Oc2ccc(Cl)cc2)Oc2ccc(Cl)cc2)CC1
inactive: all assays above

CN(CCO)CC(O)Cn1cnc2c1c(=O)n(C)c(=O)n2C (stereo not drawn) (tested in a mixture with another compound)
inactive: all assays above

OCCCNc1ccccc1
inactive: all assays above

C=C1C(CCl)(CCl)C2(Cl)C(Cl)C(Cl)C1(Cl)C2(Cl)Cl (stereo not drawn)
active: [1] 3550 nM | [2] 2130 nM | [3] 2510 nM | [4] 355 nM | [5] 10000 nM | [6] 2000 nM | [7] 2000 nM | [8] 2510 nM | [9] 708 nM | [10] 2000 nM

CNC(=O)OCc1cccc(COC(=O)NC)n1
inactive: all assays above

C[C@H]1O[C@@H](O[C@H]2[C@@H](O)C[C@H](O[C@H]3[C@@H](O)C[C@H](O[C@H]4CC[C@@]5(C)[C@H](CC[C@@H]6[C@@H]5C[C@@H](O)[C@]5(C)[C@@H](C7=CC(=O)OC7)CC[C@]65O)C4)O[C@@H]3C)O[C@@H]2C)C[C@H](O)[C@@H]1O
not listed: [10]
inactive: all other assays above

COc1ccc(/C=N/NC(=O)c2ccncc2)c(C(=O)O)c1OC
inactive: all assays above

CC(=O)[C@H]1CC[C@H]2[C@@H]3C=CC4=CC(=O)CC[C@@]4(C)[C@H]3CC[C@]12C
inactive: all assays above

NC(N)=O
inactive: all assays above

CC(CCc1ccc(O)cc1)NCC(O)c1ccc(O)cc1 (stereo not drawn)
inactive: all assays above

CC/C=C\C/C=C\C/C=C\C/C=C\C/C=C\C/C=C\CCC(=O)O
active: [4] 12600 nM
inactive: all other assays above

CC(=O)Nc1ccc(NC(=S)NC(=O)c2ccc(C(C)(C)C)cc2)cc1
active: [4] 12600 nM
not listed: [10]
inactive: all other assays above

Cc1ccc(C(C)(C)c2ccc(C)cc2)cc1
inactive: all assays above

C[C@H](O)CN(C)C
inactive: all assays above

Cc1ncc(C[n+]2csc(CCO)c2C)c(N)n1
inactive: all assays above

CCN(CC)C(=S)S
inactive: all assays above

CCOC(=S)SSC(=S)OCC
inactive: all assays above

CC(C)[C@H](N)C(=O)OCC(CO)OCn1cnc2c(=O)[nH]c(N)nc21 (stereo partly drawn)
inactive: all assays above

CC1CC(OC(=O)C(O)c2ccccc2)CC(C)(C)C1 (stereo not drawn)
inactive: all assays above

F[Si-2](F)(F)(F)(F)F
inactive: all assays above

CCCCC[C@H](O)/C=C/[C@H]1[C@H](O)CC(=O)[C@@H]1C/C=C\CCCC(=O)O
inactive: all assays above

C=CC(C)(O)CC/C=C(\C)CCC=C(C)C (stereo not drawn)
inactive: all assays above

COC(=O)C(CN)c1c[nH]c2ccc(OC)cc12 (stereo not drawn)
inactive: all assays above

O=P(O)(O)OC[C@H]1O[C@](O)(COP(=O)(O)O)[C@@H](O)[C@@H]1O
inactive: all assays above

Cc1cc(=O)c(C(=O)N[C@@H](C(=O)N[C@@H]2C(=O)N3C(C(=O)O)=C(CSc4nnnn4C)CS[C@H]23)c2ccc(O)cc2)c[nH]1
inactive: all assays above

O=C(O)c1ccc(NC(=O)[C@H](Cc2ccc(O)cc2)NC(=O)c2ccccc2)cc1
inactive: all assays above

CC(C)CCCC(C)NC(C)C (stereo not drawn)
inactive: all assays above

CCCCCCCCCCCC(=O)N(CCO)CCO
inactive: all assays above

FCOC(C(F)(F)F)C(F)(F)F
inactive: all assays above

O=C(NNCS(=O)(=O)O)c1ccncc1
inactive: all assays above

CN[C@@H]1[C@H](O[C@H]2[C@H](O[C@H]3[C@H](O)[C@@H](O)[C@H](N=C(N)N)[C@@H](O)[C@@H]3N=C(N)N)O[C@@H](C)[C@]2(O)C=O)O[C@@H](CO)[C@H](O)[C@H]1O
inactive: all assays above

Cc1ncc(COP(=O)(O)O)c(CN)c1O
inactive: all assays above

O=C1[O][Bi][O]c2ccccc21
inactive: all assays above

COc1cc2c(cc1OC)[C@@H](Cc1cc(OC)c(OC)c(OC)c1)[N+](C)(CCCOC(=O)CC/C=C/CCC(=O)OCCC[N+]1(C)CCc3cc(OC)c(OC)cc3[C@H]1Cc1cc(OC)c(OC)c(OC)c1)CC2 (stereo partly drawn)
inactive: all assays above

O=C1c2ccccc2CN2C(=O)c3ccccc3CN12
inactive: all assays above

O=C(NCCNCC(O)COc1ccc(O)cc1)N1CCOCC1 (stereo not drawn)
inactive: all assays above

O=C(Nc1ccc(O)cc1)c1ccccc1O
inactive: all assays above

CCCCC(CC)COS(=O)(=O)O (stereo not drawn)
inactive: all assays above

CC1CC(O)CC(C)(C)C1 (stereo not drawn)
inactive: all assays above

CCN(CC)CCOC(=O)c1cccnc1
inactive: all assays above

COc1ccc(/C=C/C(=O)O)cc1
inactive: all assays above

CO
inactive: all assays above

Cc1cccc(Nc2ncccc2C(=O)O)c1C
inactive: all assays above

O=C1CCC(=O)N1CO
inactive: all assays above

CCCCCCCCCCCCCCCCCC[N+](C)(C)CCC[Si](OC)(OC)OC
inactive: all assays above

Cc1ccc(S(=O)(=O)O)cc1C
inactive: all assays above

CC(C)c1ncc([N+](=O)[O-])n1C
inactive: all assays above

NC(=S)NS(=O)(=O)c1ccc(N)cc1
inactive: all assays above

CC1(O)CCC(C(C)(C)O)CC1 (stereo not drawn)
inactive: all assays above

O=C(/C=C/c1cccc(F)c1)NC1CC1
inactive: all assays above

C=C(C)C1CC=C(C)CC1 (stereo not drawn)
inactive: all assays above

C=CC(=O)O
inactive: all assays above

CC(=O)Oc1cccc(C(=O)O)c1OC(C)=O
inactive: all assays above

NC(=O)[C@H]1O[C@@H](O)[C@H](O)[C@@H](O)[C@@H]1O
inactive: all assays above

COc1cc(S(C)=O)ccc1-c1nc2ncccc2[nH]1 (stereo not drawn)
inactive: all assays above

CCOC(=O)c1cc(-c2ccccc2)nc2ccc(C)cc12
inactive: all assays above

NC(=O)[C@@H]1CCCN1C(=O)[C@H](Cc1cnc[nH]1)NC(=O)[C@@H]1CCC(=O)N1
inactive: all assays above

C=Cc1ccc(S(=O)(=O)O)cc1
inactive: all assays above

CCC(C(=O)NC(N)=O)c1ccccc1 (stereo not drawn)
inactive: all assays above

CC1C(=O)CC2C3(C)CCC2(C(C)C(=O)O)C(=O)C13 (stereo not drawn)
inactive: all assays above

O=C(O)CCC(=O)c1ccc(-c2ccccc2)cc1
inactive: all assays above

CCCCCCOC(=O)c1cccnc1
inactive: all assays above

CC1=CC(=O)NS(=O)(=O)O1
inactive: all assays above

CC(=O)N[C@@H]1C(O[C@H]2O[C@H](C(=O)O)C(O)[C@H](O)[C@H]2O)[C@H](O)[C@@H](CO)O[C@H]1O[C@@H]1C(C(=O)O)O[C@@H](O[C@H]2[C@H](O)[C@@H](CO)OC(O)[C@@H]2NC(C)=O)[C@H](O)[C@H]1O (stereo partly drawn)
inactive: all assays above

CCOc1ccc(S(=O)(=O)O)c2cccnc12
inactive: all assays above

c1ccc2c(c1)OCC(CN1CCCCC1)O2 (stereo not drawn)
inactive: all assays above

COc1ccc(C(=O)c2ccc(C)cc2)c(O)c1
inactive: all assays above

Nc1nc(=O)n([C@@H]2CS[C@H](CO)O2)cc1F
inactive: all assays above

O=C(O)Cc1nn(Cc2ccc(Br)cc2F)c(=O)c2ccccc12
inactive: all assays above

CC(C)(Oc1ccc(C2CCCc3ccccc32)cc1)C(=O)O (stereo not drawn)
inactive: all assays above
